Consider 17 compounds from PubChem BioAssay.

Assay [1] is described as follows: hESC survival regulators, cell-based (AID 493140).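 Further: cells exposed to compounds for four days before counting.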 The following applies: human embryonic stem cell survival screen; stronger effect = higher value.
A short description of assay [2]: sensitizers of A549 cells to miR-34 induction, primary screen, imaging, A549 dox-inducible miR-34, nuclei and caspase counts (AID 1347080;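 active means compounds whose cell count with miR-34 switched on is under 0.7 times the count with it off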). The following applies: A549 miR-34 inducible, Hoechst nuclei count, 48 h.
The nature of assay [3]: inhibitors of Cryptococcus chitosan production, flow cytometry, Cibacron Brilliant Red staining (AID 1347148).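 Further: compound exposure lasted three days at 37 degrees C.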 The following applies: Cryptococcus neoformans chitosan, stronger effect = lower value; at 10 µM unless noted. A general note: Flow cytometry measures light scatter and fluorescence of single cells or particles in a stream.
Assay [4] can be described thus: circadian clock period modulators, cell-based, LOPAC library, luminescence reporter (AID 2774).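 Further: values are relative to mean of DMSO wells on each plate.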 The following applies: circadian reporter cells, at 7 µM, actives lie on both sides.
Assay [5] has as its system Hepatitis C virus NS3 helicase. The experiment in a line: HCV NS3 helicase inhibitors, primary screen, biochemical, fluorescence polarization, LOPAC1280 library (AID 687035; in the data active means inhibition above about 37%). The following applies: Purified HCV NS3 helicase, Cy5-dT15 ssDNA binding fluorescence polarization; stronger effect = higher value; concentration not given here. For orientation: Fluorescence polarisation rises when a labelled molecule tumbles more slowly, as on binding a larger partner.

A short description of assay [6]: Cy5 fluorescence quenching or enhancement artefacts, artefact control for HCV NS3 helicase inhibitor project, biochemical, LOPAC1280 (AID 687037). The following applies: Cy5-DNA-NS3h complex fluorescence interference counterscreen. On the technique in general: Counterscreens check selectivity or assay interference.
The nature of assay [7]: phospholipid biosynthesis inhibitors in animal cells, primary screen, cell-based, LOPAC library, screen 4 (AID 1347384). The following applies: phospholipid biosynthesis inhibition screen, at 10 µM.
Assay [8] in a line: viability rescue of complex I mutant cybrids, primary screen, cell-based, galactose medium, ATP luminescence (AID 1645843;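 active means z-score of at least 1.8 in each of two replicates, scored against plate mean and spread of sample wells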;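 further: positive z means more ATP and so rescue of galactose-driven cybrid death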). The following applies: complex I mutant cybrid cells, 72 h, stronger effect = higher value.
Setting [9] is: measured here: relative caspase fold change +Dox/-Dox.
Setting [10] is: measured here: total cells with miR-34 induction, stronger effect = lower value.
Where [11] appears, read: measured here: total cells without miR-34 induction.

“And” between values parts separate entries of the source, which are not always exact repeats. Equal entries are not always repeated. The source made the active and inactive calls. Unless noted, how the calls were made is not given here. Peptide text beside a SMILES is read from it. * marks the point of attachment. CH2Cl = ClC*

As for `CCCCCC1OC1C/C=C\CCCCCCCC(=O)O` (configuration not stated), in assay [1], the survival is 100 (inactive). The fold change in assay [2] (stronger effect = lower value) was 0.986 (inactive); in assay [2] (setting [9]), 1.2. Besides, the values for the cell count in assay [2] (setting [10]) and in assay [2] (setting [11]) were 5980 and 6070, respectively. In addition, the fold fluorescence in assay [3] is 4.22 [at 1 µM] (inactive).

Regarding `C=CCN1C[C@@H](C)N([C@H](c2ccc(C(=O)N(CC)CC)cc2)c2cccc(OC)c2)C[C@@H]1C`, the period change in assay [4] is 0 h (inactive). Besides, the inhibition in assay [5] was -3% (inactive). Also, in assay [6], the fluorescence ratio (interference) was 1 (inactive). Also, the results for the fold change in assay [2] (stronger effect = lower value) and in assay [2] (setting [9]) were 1.1 (inactive) and 1.18, respectively. Further, the cell count in assay [2] (setting [10]) was 8780; in assay [2] (setting [11]), 7950. Moreover, in assay [7], the result was inactive. Moreover, the z-score in assay [8] was -0.39 (inactive).

Turning to `CCCCC/C=C\C/C=C\C/C=C\C/C=C\CCCC(N)=O`, the survival in assay [1] is 110 (inactive). Besides, the fold change in assay [2] (stronger effect = lower value) was 1.05 (inactive) and 1.02 (inactive); in assay [2] (setting [9]), 1.34 and 1.46. In addition, the cell count in assay [2] (setting [10]) is 6020 and 5980; in assay [2] (setting [11]) it was 5750 and 5890. Further, the fold fluorescence in assay [3] is 4.13 (inactive).

Consider `CCCCC/C=C\C[C@@H](/C=C/C=C\C/C=C\CCCC(=O)O)OO`, for which the survival in assay [1] is 111 (inactive). The fold change in assay [2] (stronger effect = lower value) is 0.888 (inactive); in assay [2] (setting [9]), 1.25. The cell count in assay [2] (setting [10]) worked out at 5520; in assay [2] (setting [11]), 6220. In addition, in assay [3], the fold fluorescence was 6.04 [at 1 µM] (inactive).

As to `O=C(NC1CN2CCC1CC2)c1cc2ccoc2cn1` (configuration not stated), the fold change in assay [2] (stronger effect = lower value) was 0.991 (inactive); in assay [2] (setting [9]) it was 1.41. Also, the cell count in assay [2] (setting [10]) came to 10200; in assay [2] (setting [11]), 10300. Besides, in assay [7], the result was inactive. In addition, the z-score in assay [8] was 0.38 (inactive).

Consider `NC(CP(=O)(O)O)C(=O)O` (configuration not stated), for which, in assay [4], the period change is -0.025 h (inactive). For the same compound, the inhibition in assay [5] was -2% (inactive). Also, the fluorescence ratio (interference) in assay [6] is 1 (inactive). Also, the fold change was 1.01 (inactive) in assay [2] (stronger effect = lower value) and 2.04 in assay [2] (setting [9]). In addition, the cell count in assay [2] (setting [10]) turned out to be 10500; in assay [2] (setting [11]) it was 10400. The result in assay [7] was inactive. The z-score in assay [8] is 0.29 (inactive).

For the compound `C[C@H](N)C(=O)N[C@@H](C)C(=O)N[C@@H](Cc1ccccc1)C(=O)CCl` (H-Ala-Ala-Phe-CH2Cl), the fold change is 0.806 (inactive) in assay [2] (stronger effect = lower value) and 1.41 in assay [2] (setting [9]). Besides, the cell count in assay [2] (setting [10]) came out at 2970; in assay [2] (setting [11]) it was 3680. In addition, the fold fluorescence in assay [3] is 4.89 [at 147.1 µM] (inactive).

Consider `CCCCC/C=C\C/C=C\C/C=C\CCCCCCC(=O)NCCO`, for which the survival in assay [1] is 87.2 (inactive). For the same compound, the fold change in assay [2] (stronger effect = lower value) is 0.972 (inactive) and 1.13 (inactive); in assay [2] (setting [9]), 1.55 and 0.675. The cell count in assay [2] (setting [10]) is 5830 and 6550; in assay [2] (setting [11]) it was 5990 and 5800. In addition, the fold fluorescence in assay [3] was 5.22 (inactive).

Turning to `C=CCN1CC[C@]23CCCCC2[C@H]1Cc1ccc(O)cc13` (some centres not stated), in assay [4], the period change was 0.175 h (inactive). The inhibition in assay [5] was -4% (inactive). The fluorescence ratio (interference) in assay [6] is 1 (inactive). Besides, the fold change in assay [2] (stronger effect = lower value) was 1.09 (inactive); in assay [2] (setting [9]), 0.636. Also, the results for the cell count in assay [2] (setting [10]) and in assay [2] (setting [11]) were 10900 and 10000, respectively. The call in assay [7] was inactive. For the same compound, the z-score in assay [8] is -0.095 (inactive).

With `CCCCC[C@@H](/C=C/C=C\CCCCCCCC(=O)O)OO`, the survival in assay [1] was 94.8 (inactive). For the same compound, the fold change in assay [2] (stronger effect = lower value) was 0.981 (inactive); in assay [2] (setting [9]), 1.1. In addition, the values for the cell count in assay [2] (setting [10]) and in assay [2] (setting [11]) were 5710 and 5820, respectively. Further, the fold fluorescence in assay [3] was 6.27 [at 1 µM] (inactive).

`CC(C)(C)OC(=O)NC1[C@H]2CNC[C@@H]12` (some centres not stated): the fold change in assay [2] (stronger effect = lower value) was 1.05 (inactive); in assay [2] (setting [9]), 1.39. In addition, the cell count in assay [2] (setting [10]) stood at 11400; in assay [2] (setting [11]), 10800. Besides, in assay [7], the outcome was inactive. Moreover, the z-score in assay [8] is 0.37 (inactive).

Consider `C=CCN1CCC23c4c5ccc(O)c4O[C@H]2C(=O)CC[C@@]3(O)C1C5` (some centres not stated), for which the period change in assay [4] is -0.035 h (inactive). Also, the inhibition in assay [5] is -4% (inactive). Also, in assay [6], the fluorescence ratio (interference) is 1 (inactive). Also, the results for the fold change in assay [2] (stronger effect = lower value) and in assay [2] (setting [9]) were 1.07 (inactive) and 1.06, respectively. In addition, the results for the cell count in assay [2] (setting [10]) and in assay [2] (setting [11]) were 11300 and 10600, respectively. Also, the result in assay [7] was inactive. Also, the z-score in assay [8] is 0.37 (inactive).

With `N#CC(=Cc1ccc(O)c(O)c1)C(N)=S`, in assay [4], the period change was -0.06 h (inactive). Also, the inhibition in assay [5] was 3% (inactive). Further, the fluorescence ratio (interference) in assay [6] was 0.9 (inactive). For the same compound, the fold change in assay [2] (stronger effect = lower value) is 0.981 (inactive); in assay [2] (setting [9]), 1.34. For the same compound, the cell count in assay [2] (setting [10]) is 9410; in assay [2] (setting [11]), 9590. Also, the outcome in assay [7] was inactive. Further, the z-score in assay [8] was -0.465 (inactive).

For `COc1cc(C(O)CN)ccc1O` (configuration not stated), the period change in assay [4] was -0.145 h (inactive). Further, the inhibition in assay [5] was -3% (inactive). For the same compound, in assay [6], the fluorescence ratio (interference) was 1 (inactive). For the same compound, the fold change in assay [2] (stronger effect = lower value) is 1.05 (inactive); in assay [2] (setting [9]) it was 2.66. Further, the cell count came out at 11000 in assay [2] (setting [10]) and 10500 in assay [2] (setting [11]). The outcome in assay [7] was inactive. Further, in assay [8], the z-score is 0.4 (inactive).

On to `CCCCCCCCCCCCCCCCOC[C@@H](COP(=O)([O-])OCC[N+](C)(C)C)OC(C)=O`, for which the survival in assay [1] was 78.6 (inactive). In addition, the fold change in assay [2] (stronger effect = lower value) is 0.883 (inactive); in assay [2] (setting [9]), 0.996. In addition, the cell count was found to be 4960 in assay [2] (setting [10]) and 5620 in assay [2] (setting [11]). Moreover, the fold fluorescence in assay [3] is 4.51 (inactive) and 4.92 (inactive).

As to `CCCCC/C=C\C/C=C\C/C=C\C=C\[C@H](CCCC(=O)O)OO`, the survival in assay [1] was 114 (inactive). The fold change is 0.99 (inactive) in assay [2] (stronger effect = lower value) and 1.08 in assay [2] (setting [9]). Moreover, the figures for the cell count in assay [2] (setting [10]) and in assay [2] (setting [11]) were 5950 and 6010, respectively. Also, the fold fluorescence in assay [3] was 5.34 [at 1 µM] (inactive).

As to `CC(N)c1cccc(Cl)c1Cl` (configuration not stated), the period change in assay [4] is 0.03 h (inactive). In assay [5], the inhibition is -2% (inactive). Moreover, the fluorescence ratio (interference) in assay [6] is 1 (inactive). The fold change in assay [2] (stronger effect = lower value) is 1.05 (inactive); in assay [2] (setting [9]), 0.961. Also, the cell count in assay [2] (setting [10]) is 10200; in assay [2] (setting [11]) it was 9670. The outcome in assay [7] was inactive. In addition, the z-score in assay [8] is 0.12 (inactive).

As usually defined, the inhibition is the relative decrease from the control value, in per cent.
